# This excerpt belongs to a sample that is enriched for hits.
# TTR transcr act – TTR transcription activation, primary screen; activation, % at 16.7 µM; SH-SY5Y TTR promoter Gaussia luciferase, luminescence; 100% = recombinant luciferase protein wells; 1.3% of 92,000 active; AID 1117267;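 active means activation above the mean of all tested compounds plus 3 SD, cut at about 9.5% in these data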;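 further: cells exposed to compounds for one day before reading; 0% = median of all test compound wells on the plate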
# HuH7 TTR inh – counter-screen for TTR activators: TTR transcription inhibitors in HuH7 cells | shares compounds with TTR transcr act | HuH7 TTR promoter-Gaussia luciferase reporter, luminescence | inhibition, % at 16.7 µM | 4% of 1,100 active;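 active means average inhibition above the solvent-only control wells' mean plus 3 SD, cut at about 15% in these data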;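 further: 0% = cells with DMSO only and 100% = cells with inhibitor control FD; inhibitors lower well luminescence so higher value means more inhibition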
# TTR act confirm – human TTR transcription activation, confirmation. shares compounds with TTR transcr act. SHSY5Y TTR promoter Gaussia luciferase, luminescence; 100% = purified Lucia enzyme wells, no cells. activation, % at 16.7 µM. 1,100 tested, under 10 active. AID 1117280;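 active means mean activation above a set limit taken from the earlier primary screen, cut at about 11% in these data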;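 further: 0% = DMSO-treated cells and 100% = recombinant Lucia luciferase without cells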
# * = called active by the depositor.
SMILES,TTR transcr act,others
COc1ccc(NC(=O)CSc2nc(N)c(NC(=O)c3ccccc3F)c(=O)[nH]2)cc1,-1,
COCCNS(=O)(=O)c1cc(OC)c(Cl)cc1Cl,1,
CN1CCN(c2ccc(CNS(=O)(=O)Cc3ccc(Cl)cc3)cc2)CC1,-1,
COc1ccc(NC2=Nc3cccc4cccc2c34)cc1,15*,HuH7 TTR inh=-10;TTR act confirm=-1
O=C1OCC2=C1C(c1ccccc1)CC(=O)N2c1ccccc1 (stereo unspecified),-1,
Cc1ccc(SCC(=O)NCCSCc2ccccc2)cc1,1,
Oc1ccccc1NCC(O)Cn1ccc2ccccc21 (stereo unspecified),11*,HuH7 TTR inh=5;TTR act confirm=-1
CC(=O)c1ccc(OCCCC(=O)N2CCN(S(=O)(=O)c3cccs3)CC2)cc1,-1,
Cc1ccc(S(=O)(=O)NNC(=O)C2CCN(S(=O)(=O)c3ccc(C)cc3)CC2)cc1,-1,
C=CCNC(=O)N1CCC(CO)(Cc2ccc(Cl)cc2)CC1,-1,
Cc1ccc(S(=O)(=O)N2CCNC(=O)C2)c(C)c1,6,
CCCC1CCC2(CC1)CCC2OC(=O)Nc1ccccc1OC (stereo unspecified),5,
Cn1nc(C(=O)Nc2ccc(S(=O)(=O)N3CCCCC3)cc2)ccc1=O,0,
O=C(NCc1ccccc1)NC(=O)c1ccc(Cl)cc1,25*,HuH7 TTR inh=-10;TTR act confirm=0
C#CCOC(=O)CN1C(=O)c2cccc3cccc(c23)C1=O,-1,
COc1ccc(C(=O)NCc2nnc(SCC(=O)Nc3ccc4c(c3)OCO4)o2)cc1,3,
Clc1nc(Cl)c2ncn(-c3ccccc3)c2n1,-3,
C/C(=N\OC(=O)c1ccc(F)cc1)c1ccc(F)c(F)c1,0,
O=C(NCCCn1ccnc1)c1cc(C2CC2)on1,10*,HuH7 TTR inh=-2;TTR act confirm=1
CCOC(=O)Cc1csc(SCC(=O)N2CCN(c3ccc(OC)cc3)CC2)n1,0,
Cc1nc(C)c(C(=O)NNS(=O)(=O)c2ccc3ccccc3c2)s1,0,
CC(C)CCN(C(=O)c1ccncc1)c1c(N)n(Cc2ccccc2)c(=O)[nH]c1=O,2,
NC(=O)CC(NC(=O)Cc1ccc(Br)cc1)c1ccc(NC2CCCC2)c([N+](=O)[O-])c1 (stereo unspecified),2,
O=C(N/N=C/c1ccccn1)C1CC1,2,
COc1ccc(-c2cc(C(F)(F)F)n3nc(C(=O)O)nc3n2)cc1,-1,
SMILES,TTR transcr act,others
CCOc1nc(NCc2ccco2)nc(Nc2ccccc2F)n1,3,
CCN1C(=O)[C@@H]2[C@@H]3CN(S(=O)(=O)c4ccc(C)cc4)[C@@H](c4ccccc4F)[C@@H]3C(=O)C[C@@H]2C1=O,-1,
CCOc1ccc2nc(SCc3cccc(C)c3)nc(C)c2c1,1,
N#CCC(=O)Nc1ccc(C(=O)NCC2(N3CCOCC3)CCCCC2)cc1,0,
CC1(C)CC(=O)C2=C(C1)N=C1SCCC(=O)N1C2c1ccccc1 (stereo unspecified),-1,
Cc1cc(NC(=O)CSCC(=O)OCc2nnc(-c3ccc(F)cc3)o2)no1,-1,
CC1=[N+](C)N(c2ccccc2)C(=O)C1N=Cc1ccc(Cl)cc1 (stereo unspecified),0,
O=C(CN1CCN(Cc2ccc3c(c2)OCO3)CC1)Nc1ccc(F)cc1,1,
CC(C)NC(=O)c1cc2n(n1)C(C(F)(F)F)CC(c1ccco1)N2 (stereo unspecified),0,
CC(O)(c1ccc(F)c(F)c1)c1nc(-c2cccc(C(=O)O)c2)cs1 (stereo unspecified),13*,HuH7 TTR inh=-35;TTR act confirm=-1
CCOC(=O)c1c(C)n(C)c2ccc(OCC(O)CNC(CC)CO)cc12 (stereo unspecified),14*,HuH7 TTR inh=-10;TTR act confirm=2
CCOC(=O)[C@H]1[C@H]2COc3ccc(Cl)cc3[C@@H]2N2C(=O)c3cc(Br)ccc3NC(=O)[C@@]12C,16*,HuH7 TTR inh=5;TTR act confirm=0
Cc1ccc(-c2cc(=O)[nH]c3ccccc23)cc1,-1,
Cc1ccc(F)cc1CNC(=O)C1CCC(=O)N(CCc2ccccc2)C1 (stereo unspecified),0,
Cc1ccc(C(=O)OCC(=O)NCc2ccc(F)cc2)o1,5,
COc1ccc(CCNC(=O)c2csc3c2CCCC3)cc1,-1,
O=c1cc(-c2ccccc2)c2cc3c(cc2[nH]1)OCCO3,2,
O=C(O[C@H]1CC[C@@]23CCCN2C(=O)CCC[C@H]3C1)N1CCOCC1,-1,
CCC(C)(C)n1nnnc1C(c1ccc(C)cc1)N1CCCC1 (stereo unspecified),18*,HuH7 TTR inh=-7;TTR act confirm=1
O=C(CNC1CCCCC1)Nc1ccc(Cl)cc1,-1,
CC1(C(=O)Nc2ccc3c(c2)OCCO3)CCC(=O)N1C1CC1 (stereo unspecified),0,
COc1ccc(Oc2cccc(Cl)c2CNC(=O)CCC(=O)O)cc1,4,
CCOC(=O)c1cc(-c2ccccc2)n(CC(=O)NC(C)(C)C)c1C,1,
O=C(CO/N=C/c1c(Cl)cccc1Cl)NNC(=O)c1ccc(Cl)cc1,11*,HuH7 TTR inh=-16;TTR act confirm=0
Cc1ccc2c(Cl)cc(Cl)c(OCC(=O)NC(=O)NCc3ccco3)c2n1,-2,
SMILES,TTR transcr act,others
CC(=O)c1ccc(N2C(=NC(=O)COc3ccccc3)SC3CS(=O)(=O)CC32)cc1 (stereo unspecified),10*,HuH7 TTR inh=-10;TTR act confirm=0
O=C(N/N=C/C=C\c1ccco1)c1ccccn1,-1,
COc1cc(C(=O)NC(=S)NNC(=O)c2cnccn2)cc(OC)c1OC,0,
CN(C)c1oc(-c2ccccc2[N+](=O)[O-])nc1C#N,1,
O=C(CO/N=C/c1ccc(Cl)cc1Cl)NNC(=O)c1ccc(Cl)cc1Cl,0,
CCN(CC)S(=O)(=O)c1ccc2c(c1)nc(SC(C)C(N)=O)n2-c1ccc(OC)cc1 (stereo unspecified),26*,HuH7 TTR inh=6;TTR act confirm=-2
S=c1nc(-c2ccccc2)n(CCN2CCOCC2)c2c1CCCC2,-1,
COc1ccc(C(=O)N2CCN(C(=O)C3COc4ccccc4O3)CC2)cc1 (stereo unspecified),0,
CC1CCCN(C(=O)C2COc3ccccc3O2)C1 (stereo unspecified),-1,
CC(C)=CCN1CCN(Cc2ccc3nsnc3c2)CC1CCO (stereo unspecified),1,
COC(=O)c1cn(CCC#N)nc1-c1ccc2ccccc2c1,0,
Cc1cccc2cc(C#N)c(N3CCOCC3)nc12,-1,
Cc1csc(SCC(=O)Nc2cc(C(N)=O)cc(C(N)=O)c2)n1,-1,
COc1cc(/C=C/C(=O)N2CCN(C)CC2)cc(S(=O)(=O)N2CCc3ccccc32)c1OC,1,
CCOC(=O)c1cc(C(=O)NN)c(C)nc1C,-1,
C/C(=N\NC(=O)C(O)c1ccccc1)c1ccc(Cl)cc1 (stereo unspecified),23*,HuH7 TTR inh=-11;TTR act confirm=0
O=C(COC(=O)c1cccc(F)c1)Nc1cccnc1Cl,-1,
Cc1nn(Cc2cccc(C(=O)Nc3ccn(Cc4ccccc4F)n3)c2)c(C)c1[N+](=O)[O-],3,
CC1(c2ccccc2)CC(C)(C)N2C(=O)C(=O)c3cccc1c32 (stereo unspecified),-1,
Cn1c(=O)c2c(ncn2CC(O)CNc2ccc(F)cc2)n(C)c1=O (stereo unspecified),16*,HuH7 TTR inh=-11;TTR act confirm=0
COCCC(=O)N1CCC(Oc2ccc(C(=O)NCc3csc(C)n3)cc2)CC1,1,
Cc1cccc(C(=O)c2ccccc2C(=O)O)c1,11*,HuH7 TTR inh=-7;TTR act confirm=1
COc1ccc(C(=O)N/N=C/c2ccc(OC(=O)c3cccc4ccccc34)c([N+](=O)[O-])c2)cc1,-3,

# From PubChem BioAssay
